Compound activity from PubChem BioAssay.
Rows were chosen to be rich in hits. Some 12% of all compounds tested hit in one or more screens of this group.
Lassa entry inh – inhibitors of Lassa virus binding or cell entry | Potency, µM (doses to about 37.9 µM), for inactives: at the highest dose activity change, negative = inhibition, usual class: inhibitors | Lassa virus pseudotype entry inhibition, cell reporter | actives 1.2% (n = 300,000); calls by dose curve; tested in HEK293 cells; note: potency is the fitted concentration of half-maximal effect; % is set by controls: 0 for no effect and ±100 for the full control effect; nearly all actives have a fitted effect of over 50% in size
Marburg entry inh – Marburg virus entry inhibition. Marburg virus pseudotyped entry inhibition, cell reporter. Potency, µM (highest dose often 37.8 µM), inactives show at the highest dose activity change, negative = inhibition, usual class: inhibitors. actives 1.8% (n = 300,000); calls by dose curve; tested in HEK293 cells; note: potency is the fitted concentration of half-maximal effect; % is set by controls: 0 for no effect and ±100 for the full control effect
CHX counter – counter-screen hit for Shiga toxin inhibitors, cycloheximide; cell reporter, cycloheximide protein synthesis inhibition counterscreen; max response, %; actives 12% (n = 300,000); AID 2314; in the data active = max response mostly above about 13%, no sharp cut-off; inactive = mostly below about 14%; note: read at 38.3 µM for the half of the compounds with a filed dose; 0% is about no effect
Shiga inhibitor – Shiga toxin inhibition. Vero cells, Shiga toxin protein synthesis inhibition reporter. inhibition, % at 38.7 µM. actives 9.2% (n = 290,000). AID 2315; in the data active = inhibition mostly above about 28%, no sharp cut-off; inactive = mostly below about 43%; note: 0% is about no effect
* hit, by the source's call; [ ] = another dose, or the depositor's remark.

COc1ccc(CCN2C(=O)c3oc4cc(C)cc(C)c4c(=O)c3C2c2ccc(F)cc2)cc1OC (stereo not given) was read as Lassa entry inh 3%[46.1 µM] and Marburg entry inh 5%[46.1 µM].
Screening COC(=O)C1=C(C)N(Cc2ccccc2)C(=S)N[C@H]1c1cccc(C(F)(F)F)c1 returned Marburg entry inh -35%[14.2 µM], CHX counter 19* and Shiga inhibitor 28*.
`O=C(N/N=C/c1oc(O)c2ccccc12)c1ccccc1` gave CHX counter 17 and Shiga inhibitor 62*.
Screening O=C(CN1C(=O)COc2ccccc21)N(Cc1ccccc1)Cc1ccccn1 returned Lassa entry inh 4%, Marburg entry inh 4%, CHX counter 35* and Shiga inhibitor 108.
O=C(COc1ccc([N+](=O)[O-])cc1)Nc1ccccc1N1CCCC1 was read as CHX counter 1 and Shiga inhibitor -12.
`Cc1nc(NC(=O)c2ccccc2)sc1-c1csc(Nc2cccc(F)c2)n1` gave CHX counter 13* and Shiga inhibitor 62.
`C=C(C)CCCN1C=C(C(C)=O)C(c2ccccc2)NC1=O` (stereo not given) gave Marburg entry inh 2%[14.2 µM].
Screening O=c1c2ccccc2cnn1Cc1n[nH]c(=S)n1-c1ccc(Cl)cc1 returned Lassa entry inh -10%, Marburg entry inh inconclusive, CHX counter 72* and Shiga inhibitor 52*.
Screening CCC(=O)n1nc(-c2cccnc2)nc1NCc1ccc(F)cc1 returned Lassa entry inh inconclusive, Marburg entry inh inconclusive, CHX counter 9 and Shiga inhibitor 10.
`CC(=O)Nc1ccc(NC(=S)Nc2ccc(Br)cc2)cc1` gave Lassa entry inh -27%, Marburg entry inh inconclusive, CHX counter -2 and Shiga inhibitor 0.
For COc1ccc(C(=O)NNC(=O)c2cc3cc(OC)ccc3oc2=O)cc1 the results were Lassa entry inh 1%, Marburg entry inh 14%, CHX counter 2 and Shiga inhibitor 5.
Screening N#CCSc1nnc(-c2sc3ccccc3c2Cl)o1 returned Lassa entry inh inconclusive, Marburg entry inh inconclusive, CHX counter 42* and Shiga inhibitor 61.
Screening CSc1nc2cc(C)nn2c(-c2ccccc2)c1C#N returned CHX counter -1 and Shiga inhibitor -8.
Screening CCCCNC(=O)COC(=O)c1ccc(F)cc1Cl returned Lassa entry inh 0%[46.1 µM], Marburg entry inh 12%[46.1 µM], CHX counter 13* and Shiga inhibitor 76*.
Screening N/C(=N\OC(=O)Cc1ccc(Cl)cc1)c1cccnc1 returned Lassa entry inh 11%, Marburg entry inh 10%, CHX counter 15* and Shiga inhibitor -23.
For Cc1cc(C)n(-c2nc(NCCCO)c3c4c(sc3n2)CCCC4)n1 the results were Lassa entry inh -5%, Marburg entry inh inconclusive, CHX counter 18* and Shiga inhibitor 43.
For COc1ccc(Nc2ncc(C#N)c(N)n2)c(OC)c1 the results were Lassa entry inh 14%, Marburg entry inh -6%, CHX counter 20* and Shiga inhibitor 70*.
For CN(CC(=O)Nc1ccccc1)CC(=O)Nc1ccccc1Cl the results were CHX counter 19* and Shiga inhibitor 31*.
Screening COCC(=O)N1CCc2ccc(NC(=O)c3ccc(C(F)(F)F)cc3)cc2C1 returned Lassa entry inh -13%[46.1 µM] and Marburg entry inh inconclusive.
O=C(N/N=C/c1c[nH]c2ccccc12)c1ccccc1 was read as CHX counter 47* and Shiga inhibitor 128*.
Screening Cc1ccc(OCCOC(=O)Nc2ccccc2)cc1 returned Lassa entry inh 14%, Marburg entry inh 12%, CHX counter 12 and Shiga inhibitor 24.
`CC(C)c1nnc(NC(=O)c2ccc(S(=O)(=O)N3CCOCC3)cc2)s1` gave CHX counter -1 and Shiga inhibitor -15.
`O=C1C=CC2(C=C1)O[C@H](Cc1ccccc1)[C@@H](Cc1ccccc1)O2` gave Lassa entry inh 7.1µM* and Marburg entry inh 2.8µM*.
`CSc1nnc(NC(=O)c2cc3ccccc3oc2=O)s1` gave CHX counter -4 and Shiga inhibitor -10.
For N/C(CS(=O)(=O)c1ccccn1)=N\OC(=O)c1ccccc1Cl the results were Lassa entry inh -2%, Marburg entry inh 1%[46.1 µM], CHX counter 40* and Shiga inhibitor 57*.
O=C1CC(N2CCN(c3ccc(C(=O)c4ccc(F)cc4)cc3)CC2)C(=O)N1 (stereo not given) was read as Lassa entry inh 7%, Marburg entry inh inconclusive, CHX counter 18* and Shiga inhibitor 31.
`O=C(NC(=S)Nc1ccc(N2CCCC2)cc1)c1ccc(F)cc1` gave Lassa entry inh inconclusive, Marburg entry inh 0%, CHX counter -2 and Shiga inhibitor 6.
Screening COc1cccc(N=Cc2nc(-c3ccccc3)oc2OC(C)=O)c1 returned Lassa entry inh -2%, Marburg entry inh 4%[46.1 µM], CHX counter 8 and Shiga inhibitor 48*.
For C#CCn1cnc2c(cnn2-c2ccc(C)c(C)c2)c1=O the results were Lassa entry inh 0%, Marburg entry inh 10%, CHX counter 35* and Shiga inhibitor 141*.
For CCOc1ccccc1NC(=O)Cn1c(=O)n(CCCC(=O)NCCc2ccc(C)cc2)c(=O)c2ccccc21 the results were Lassa entry inh 3%[46.1 µM] and Marburg entry inh -23%[46.1 µM].
Screening COc1cccc2cc(C(=O)NCCc3c[nH]c4ccccc34)c(=O)oc12 returned Lassa entry inh -29%, Marburg entry inh inconclusive, CHX counter 15 and Shiga inhibitor 2.
C=CCNc1nnc(Cl)c2ccccc12 was read as Lassa entry inh 17%, Marburg entry inh 2%, CHX counter -3 and Shiga inhibitor -9.
COc1ccc(C(=O)/C(=C/N(C)C)S(=O)(=O)c2ccccc2)cc1 was read as Lassa entry inh 23%, Marburg entry inh inconclusive, CHX counter 27* and Shiga inhibitor 61*.
For CC(C)(C)c1csc(NNC(=O)c2ccc(Br)cc2)n1 the results were Lassa entry inh inconclusive, Marburg entry inh inconclusive, CHX counter 40* and Shiga inhibitor 94*.
For O=[N+]([O-])c1ccc(Nc2ccc(Cl)cc2)nc1 the results were Lassa entry inh -12%[46.1 µM], Marburg entry inh inconclusive, CHX counter -5 and Shiga inhibitor 4.
CC(C)CC(COCc1ccc(Cl)cc1)N1CCN(C(=O)c2ccc(Cl)cc2Cl)CCC1=O (stereo not given) was read as Lassa entry inh 15µM*, Marburg entry inh inconclusive, CHX counter 5 and Shiga inhibitor 13.
For CCN(CC)C(=O)N1CCc2ccccc21 the results were Lassa entry inh 11%, Marburg entry inh 0%, CHX counter -1 and Shiga inhibitor 21.
O=C(O)c1ccc(CNC(=O)c2ccc3c(c2)C(=O)N(Cc2cccnc2)C3=O)cc1 was read as CHX counter -2 and Shiga inhibitor -3.
Screening Cc1cc(=O)oc2c3c(cc(OCC(=O)NCc4ccco4)c12)OC(C)(C)CC3 returned CHX counter 30* and Shiga inhibitor 33*.
C/C(=N\NC(=O)c1ccccc1)c1ccc(NC(=O)C(F)(F)F)cc1 was read as Marburg entry inh 0%[46.1 µM].
For O=C(N/N=C/c1cccc([N+](=O)[O-])c1)c1ccc2c(c1)OCCO2 the results were Lassa entry inh 6%, Marburg entry inh -1%, CHX counter 43* and Shiga inhibitor 62*.
